In the antibiotic and cytotoxicity screens of Wong et al. (2023):
The whole screen tested about 39,000 compounds, of which about 1,500 (3.8%) were called active. The sample holds actives, similar compounds and a random draw of the others, so the mix is not that of the screen.

Tested on: HSkMC (human skeletal muscle cells)
Assay: cytotoxicity call (relative viability < 0.9)
Settings: 10 µM

SMILES | cytotoxicity call
C[C@@H]1CN([C@H](C)CO)C(=O)c2cc(NC(=O)Nc3ccc(F)cc3)ccc2O[C@@H]1CN(C)Cc1ccc(-c2ccccc2)cc1 | active
C[C@@H]1CN([C@@H](C)CO)C(=O)c2cc(NC(=O)CCC(F)(F)F)ccc2O[C@@H](C)CCCCO[C@H]1CN(C)C(=O)C1CCCCC1 | inactive
C[C@@H]1CN([C@@H](C)CO)C(=O)Cc2cc(NC(=O)Nc3ccc(F)cc3)ccc2O[C@H]1CN(C)Cc1ccc(-c2ccccc2)cc1 | inactive
C[C@@H]1CN([C@H](C)CO)C(=O)c2cccc(NC(=O)c3ccc(-c4nccs4)cc3)c2O[C@@H]1CN(C)C(=O)Nc1ccc(C(F)(F)F)cc1 | active
Cc1noc(C)c1NC(=O)N(C)C[C@@H]1Oc2ccc(NC(=O)Nc3cccc4ccccc34)cc2C(=O)N([C@@H](C)CO)C[C@@H]1C | inactive
CC(=O)/C(C)=N/O | inactive
N[C@@H](C(=O)N[C@@H]1C(=O)N2C(C(=O)O)=C(Cl)CS[C@H]12)c1ccccc1 | inactive
C[C@H]1CN([C@@H](C)CO)C(=O)c2cc(NC(=O)Nc3ccc(C(F)(F)F)cc3)ccc2O[C@H]1CN(C)Cc1ccccc1 | active
C[C@@H]1CCCCO[C@@H](CN(C)S(=O)(=O)c2ccc(F)cc2)[C@@H](C)CN([C@@H](C)CO)C(=O)c2cc(NS(C)(=O)=O)ccc2O1 | inactive
C[C@H](CO)N1C[C@H](C)[C@H](CN(C)C)Oc2ccc(NC(=O)Cc3cn(C)c4ccccc34)cc2CC1=O | inactive
C[C@@H]1CN([C@@H](C)CO)C(=O)c2cc(NC(=O)NC3CCCCC3)ccc2O[C@@H]1CN(C)C(=O)Nc1cccc2ccccc12 | active
O=C(NO)c1cn(-c2cccc(C(=O)N3CCC4(CC3)C(=O)NCN4c3ccccc3)c2)nn1 | active
C[C@@H]1CCCCO[C@@H](CN(C)CC2CC2)[C@H](C)CN([C@H](C)CO)C(=O)c2cc(NC(=O)Nc3ccc(C(F)(F)F)cc3)ccc2O1 | inactive
COc1ccc(CN(C)C[C@H]2Oc3ccc(NC(=O)CCN4CCOCC4)cc3CC(=O)N([C@@H](C)CO)C[C@@H]2C)cc1 | inactive
COc1cccc(S(=O)(=O)N(C)C[C@H]2OCc3cn(nn3)CCCC(=O)N([C@H](C)CO)C[C@H]2C)c1 | inactive
COc1ccc(CN(C)C[C@H]2Oc3c(NC(=O)c4ccc(-c5nccs5)cc4)cccc3C(=O)N([C@H](C)CO)C[C@H]2C)cc1 | inactive
Cc1cc([N+](=O)[O-])nn1CC(=O)N1CCOCC1 | inactive
COc1ccc(NC(=O)Nc2ccc3c(c2)C(=O)N([C@@H](C)CO)C[C@H](C)[C@H](CN(C)Cc2ccc(C(=O)O)cc2)OCCCC[C@@H](C)O3)cc1 | inactive
Cc1ccc(S(=O)(=O)Nc2ccc3c(c2)C(=O)N([C@H](C)CO)C[C@@H](C)[C@H](CN(C)Cc2ccc(C(F)(F)F)cc2)O3)cc1 | active
C[C@H](CO)N1C[C@H](C)[C@H](CN(C)Cc2ccc(C(=O)Nc3ccccc3N)cc2)OCCCC[C@H](C)Oc2ccc(NC(=O)C3CCCCC3)cc2C1=O | inactive
C[C@H](CO)N1C[C@H](C)[C@@H](CN(C)Cc2ccc(Cl)c(Cl)c2)OCCCC[C@H](C)Oc2ccc(NC(=O)Nc3ccc(C(F)(F)F)cc3)cc2C1=O | active
Cc1noc(C)c1S(=O)(=O)N(C)C[C@H]1Oc2ccc(NS(=O)(=O)c3ccccc3)cc2C(=O)N([C@@H](C)CO)C[C@H]1C | inactive
CN1CCN(C(=O)C[C@@H]2CC[C@@H]3[C@H](COC[C@H](O)CN3Cc3ccc(Oc4ccccc4)cc3)O2)CC1 | inactive

SMILES | cytotoxicity call
CC(C)NC(=O)N[C@@H]1C=C[C@@H](CC(=O)O)O[C@@H]1CO | inactive
C=CC[C@H](CC(=O)N(CCO)Cc1ccccc1)C(=O)N[C@@H](COC(=O)[C@@H](CC=C)CC(=O)OC(C)(C)C)Cc1c[nH]c2ccccc12 | inactive
CC(C)NC(=O)N(C)C[C@H]1OCCCC[C@H](C)Oc2ccc(NC(=O)Nc3ccc(C(F)(F)F)cc3)cc2C(=O)N([C@H](C)CO)C[C@@H]1C | inactive
Cc1ccc(S(=O)(=O)Nc2ccc3c(c2)CC(=O)N([C@@H](C)CO)C[C@H](C)[C@@H](CN(C)Cc2ccc(-c4ccccc4)cc2)O3)cc1 | active
COc1ccc(NC(=O)Nc2ccc3c(c2)C(=O)N([C@@H](C)CO)C[C@@H](C)[C@@H](CN(C)Cc2ccc(C(F)(F)F)cc2)O3)cc1 | inactive
C[C@H]1CN([C@@H](C)CO)C(=O)Cc2cc(NC(=O)CCC(F)(F)F)ccc2O[C@H]1CN(C)S(=O)(=O)c1ccccc1 | inactive
COc1ccccc1-c1cnc2c(c1)C(=O)N([C@H](C)CO)C[C@@H](C)[C@H](CN(C)C(=O)c1cccnc1)O2 | inactive
C[C@@H]1CN([C@H](C)CO)C(=O)Cc2cc(NC(=O)Nc3ccc(C(F)(F)F)cc3)ccc2O[C@H]1CN(C)C(=O)Nc1ccc(F)cc1 | inactive
COc1ccc(S(=O)(=O)N(C)C[C@H]2Oc3ccc(NS(C)(=O)=O)cc3C(=O)N([C@H](C)CO)C[C@@H]2C)cc1 | inactive
COc1ccc(S(=O)(=O)Nc2ccc3c(c2)C(=O)N([C@H](C)CO)C[C@H](C)[C@@H](CN(C)S(=O)(=O)c2ccc(OC)cc2)O3)cc1 | inactive
Cc1ccc(S(=O)(=O)N2C[C@@H](O)COC[C@H]3O[C@H](CC(=O)NCc4cccc(C(F)(F)F)c4)CC[C@@H]32)cc1 | inactive
CC(C)C#Cc1ccc2c(c1)O[C@@H](CN(C)C(=O)Cc1ccccn1)[C@H](C)CN([C@H](C)CO)S2(=O)=O | inactive
C[C@@H]1CCCCO[C@H](CN(C)C(=O)C2CCCCC2)[C@H](C)CN([C@H](C)CO)C(=O)c2cc(NC(=O)Cc3ccccc3)ccc2O1 | inactive
C[C@@H]1CN([C@H](C)CO)C(=O)c2cc(NC(=O)c3ccccc3)ccc2O[C@@H](C)CCCCO[C@H]1CN(C)Cc1ccc(Cl)c(Cl)c1 | inactive
COc1ccc(NC(=O)N(C)C[C@H]2Oc3c(NS(C)(=O)=O)cccc3C(=O)N([C@H](C)CO)C[C@@H]2C)cc1 | inactive
O=C(C[C@H]1CC[C@H]2[C@@H](COC[C@@H](O)CN2S(=O)(=O)c2ccc(Cl)cc2)O1)NCC1CCCCC1 | inactive
CCOC(=O)C1CCN(S(=O)(=O)c2c(C)n(C)c(=O)n(C)c2=O)CC1 | inactive
C[C@@H]1CN([C@H](C)CO)C(=O)c2cc(NC(=O)Nc3ccccc3)ccc2O[C@H]1CN(C)Cc1ccc(C(F)(F)F)cc1 | inactive
C[C@H]1CN([C@@H](C)CO)C(=O)c2cccc(NC(=O)Nc3ccccc3)c2O[C@@H]1CN(C)Cc1ccc(Cl)c(Cl)c1 | active
Cc1cc(Nc2ncc(Cl)c(Nc3ccccc3S(=O)(=O)C(C)C)n2)c(OC(C)C)cc1C1CCNCC1 | active
COc1ccc(CNC(=S)NCCO)cc1 | inactive
C[C@H]1CN([C@@H](C)CO)S(=O)(=O)c2ccc(-c3cccnc3)cc2O[C@@H]1CN(C)CC1CCOCC1 | inactive
